Bioassay records from PubChem BioAssay.
Pf growth 96h: Primary qHTS for delayed death inhibitors of the malarial parasite plastid, 96 hour incubation; Potency, µM (titrated, usually from 28.7 µM), actives largely listed as inhibitors; P. falciparum luciferase reporter growth, 96 h; 320,000 compounds, 6.9% hits; AID 504834, 2011; active = well fitted inhibition curve with a large enough effect; inconclusive = small, poorly fitted or top-dose-only effect, or another doubt; inactive = no such curve, though single readings can be large or run the other way
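Infected RBCs, 2% Hct / 0.05% parasitemia final; luciferase-reporter P. falciparum; cpd 96 h, 37 C, 5% CO2; luciferase detection reagent; luminescence.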
SARS PLpro yeast: qHTS of Yeast-based Assay for SARS-CoV PLP. AID 485353, 2010. S. cerevisiae expressing SARS-CoV PLpro, growth rescue. Potency, µM (highest dose often 32.9 µM), actives largely listed as activators. 330,000 compounds, 0.19% hits; also: nearly all actives have a fitted effect of over 55% in size
Shiga toxin inh: A qHTS for Small Molecule Inhibitors of Shiga Toxin; Vero cells, Shiga toxin protein synthesis inhibition reporter; inhibition, % at 38.7 µM; 290,000 compounds, 9.2% hits; AID 2315, 2010; in the data active = inhibition mostly above about 28%, no sharp cut-off; inactive = mostly below about 43%
Pf growth 48h: Primary qHTS for delayed death inhibitors of the malarial parasite plastid, 48 hour incubation | 310,000 compounds, 5.9% hits | P. falciparum luciferase growth in erythrocytes, 48 h | Potency, µM (titrated, usually from 28.7 µM), usual class: inhibitors; active = well fitted inhibition curve with a large enough effect; inconclusive = small, poorly fitted or top-dose-only effect, or another doubt; inactive = no such curve, though single readings can be large or run the other way
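Firefly luciferase activity from engineered P. falciparum reports growth; inhibitors lower the luminescent signal. Cultures contained 2% hematocrit erythrocytes at 0.1% final parasitemia.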
NS1 inh: qHTS Assay for Inhibitors of Influenza NS1 Protein Function; Potency, µM (titrated, usually from 46.1 µM); 270,000 compounds, 0.4% hits; AID 2326, 2010; also: actives are rising curves; nearly all actives have a fitted effect of over 50% in size
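Growth recovery, yeast-based: influenza A NS1 expressed in S. cerevisiae causes slow growth, and suppressors are detected by OD600. The parent strain without NS1 is used as positive control.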
Cycloheximide cs: Cycloheximide Counterscreen for Small Molecule Inhibitors of Shiga Toxin | cell reporter, cycloheximide protein synthesis inhibition counterscreen | max response, % | 300,000 compounds, 12% hits | AID 2314, 2010; in the data active = max response mostly above about 13%, no sharp cut-off; inactive = mostly below about 14%; also: read at 38.3 µM for the half of the compounds with a filed dose
Each line names hits and unclear results; the compound was inactive in the other large screens. Rows were chosen to be rich in hits. Some 21% of all compounds tested hit in one or more screens of this group. Unless noted, calls follow the shape of the full dose curve.

Cc1ccc2nc(-c3ccc(SCC(=O)Nc4ccc5c(c4)OCCO5)nc3)[nH]c2c1	Shiga toxin inh 81.3, Cycloheximide cs 107.2
O=[N+]([O-])c1cccc(-c2ccc3nnc(SCc4ccccn4)n3n2)c1	none (no result: NS1 inh)
Cc1ccc(Cn2c(CCCO)nc3ccccc32)cc1	none
Cc1ccc(NC(=O)CSCC(=O)Nc2cc(C(F)(F)F)ccc2N2CCOCC2)cc1	Pf growth 96h inconclusive, Pf growth 48h inconclusive (no result: Shiga toxin inh, NS1 inh, Cycloheximide cs)
Cc1cc(/C=N/NC(=O)CC#N)c(C)n1-c1ccc([N+](=O)[O-])cc1	Pf growth 96h inconclusive
Cc1cccc(NC(=S)c2nc3ccccc3s2)c1	Shiga toxin inh 86.4, Cycloheximide cs 27.8
O=C(COC(=O)c1ccc(Cl)c(S(=O)(=O)NCc2ccccc2)c1)NCC1CCCO1 (stereo not drawn)	none (no result: NS1 inh)
c1ccc2sc(NCC3CCCO3)nc2c1 (stereo not drawn)	Shiga toxin inh 133.9, Cycloheximide cs 38.4 (no result: NS1 inh)
CC(C)(C)C1C/C(=C/c2ccccn2)C(=O)/C(=C/c2ccccn2)C1 (stereo not drawn)	Pf growth 48h 2.08µM (no result: NS1 inh)
CCCc1ccc(C2C3=C(CC(C)(C)CC3=O)NC3=C2C(=O)c2ccccc23)cc1 (stereo not drawn)	Pf growth 96h 3.3µM, Pf growth 48h 9.3µM, NS1 inh inconclusive
O=C(Nc1nc(-c2ccc(F)cc2)cs1)c1cnccn1	none
COc1ccc(CNC(=O)NC(C)(C)c2cccc(C(C)(C)NC(=O)NCc3ccc(OC)cc3)c2)cc1	none
CCN(CC)CCn1c2ccccc2c2nc3ccc([N+](=O)[O-])cc3cc21	Pf growth 96h inconclusive, Shiga toxin inh 91.7, Pf growth 48h inconclusive, Cycloheximide cs 27.1
O=C(CSc1nc2cc(Cl)ccc2o1)NCCc1ccccc1	none
COc1ccc(-c2nc3ccccc3c(=O)n2NC(=O)c2cccnc2Cl)cc1OC	Pf growth 96h inconclusive
CCc1ccc(NC(=O)c2cc(-c3ccco3)on2)cc1	Pf growth 96h 2.94µM, Shiga toxin inh 57.4, Cycloheximide cs 52.5
CC(OC(=O)c1cccc(-n2cnnn2)c1)C(=O)N(C)c1ccccc1 (stereo not drawn)	none
COc1ccccc1-c1cc(C(=O)Nc2cccnc2)no1	Pf growth 96h inconclusive, Shiga toxin inh 48, Cycloheximide cs 25
CN(Cc1cccnc1)Cc1cn(Cc2ccccc2)nc1-c1ccc2c(c1)OCO2	none
C#CCOCCOCCOCCNc1nc(N2CCN(C(=O)[C@H](CCCCN)n3cc(CCCC)nn3)CC2)nc(N2CCN(C(=O)[C@H](CCCCN)n3cc(CCC(=O)O)nn3)CC2)n1	Pf growth 48h inconclusive (no result: Shiga toxin inh, NS1 inh, Cycloheximide cs)
CC(C)(C)C1CCc2c(sc(NC(=O)CSc3ncn[nH]3)c2C#N)C1 (stereo not drawn)	Cycloheximide cs 14
CN(C)C(CNC(=O)c1ccc(C(F)(F)F)cc1)c1ccco1 (stereo not drawn)	Cycloheximide cs 17.4
CCOc1ccc2nc(Cl)sc2c1	none (no result: NS1 inh)
CCCc1ccc(OCc2ccc(C(=O)O)o2)c(OC)c1	Shiga toxin inh 133.5, Cycloheximide cs 74.4
CCCCCCn1c(SCC(=O)c2c(N)n(C)c(=O)n(C)c2=O)nc2ccccc21	Pf growth 96h 0.93µM (no result: Pf growth 48h)
O=C(Nc1ccccc1C(=O)NCc1ccccc1)C1=CSCCO1	Pf growth 96h inconclusive
O=C(Nc1cccc(NC(=O)c2cccs2)c1)c1ccc([N+](=O)[O-])o1	Pf growth 96h 3.3µM, Pf growth 48h 12µM, Cycloheximide cs 13
CCCCCCSc1ccc([C@H]2N[C@@](C)(C(=O)OC)[C@H]3C(=O)N(C)C(=O)[C@@H]23)cc1	Pf growth 96h inconclusive, Pf growth 48h 15µM (no result: Shiga toxin inh, NS1 inh, Cycloheximide cs)
Cc1c(C(=O)NCc2ccoc2)oc2ccc3c(c12)C(=O)CC(C)(C)O3	Shiga toxin inh 119.1, Cycloheximide cs 61.0
O=S(=O)(c1ccc(SCc2ccc(Br)cc2)nc1)N1CCCCC1	Pf growth 48h inconclusive (no result: Shiga toxin inh, NS1 inh, Cycloheximide cs)
NS(=O)(=O)c1cccc(NC(=O)c2cccc(Oc3ccccc3)c2)c1	Pf growth 96h inconclusive
CC(C)(C)CN1CCN(Cc2cccnc2)CC1CCO (stereo not drawn)	Pf growth 96h 10µM (no result: Shiga toxin inh)
CCOC(=O)c1cnc2c(OC)cccc2c1N1CCN(c2ccccn2)CC1	none
C=CCNCCOCCOc1ccc(C)cc1Br	Cycloheximide cs 28
CC(C)NC(=O)C1CCN(c2ccc(S(=O)(=O)N3CCOCC3)cc2Cl)CC1	Pf growth 96h inconclusive
COc1cc(C(=O)O/N=C(\N)Cc2ccc([N+](=O)[O-])cc2)cc(OC)c1OC	Pf growth 96h inconclusive, Pf growth 48h inconclusive
Cc1cc(C)c(S(=O)(=O)NCC(c2ccco2)N2CCc3ccccc3C2)c(C)c1 (stereo not drawn)	Pf growth 96h inconclusive, Pf growth 48h 9.3µM (no result: Shiga toxin inh, NS1 inh, Cycloheximide cs)
O=C(CN(c1ccccc1)S(=O)(=O)c1ccc(F)cc1)NC1CCCCCC1	Pf growth 96h 2.33µM
O=C1NCCN/C1=C\C(=O)c1ccc(Cl)cc1	Shiga toxin inh 67.3, Cycloheximide cs 54.6
Cc1cccc(NC(=S)NNC(=O)CCn2cc(C)cn2)c1	Pf growth 96h inconclusive
COCCNC(=O)c1csc2c1CCCC2	Pf growth 96h inconclusive
CCCC(c1nnnn1Cc1ccc(OC)cc1)N1CCN(C(=O)c2ccco2)CC1 (stereo not drawn)	none
Cc1ccc(N2C(=O)SC(N(CC(=O)O)c3cccc(C)c3)C2=O)cc1 (stereo not drawn)	Shiga toxin inh 98, Cycloheximide cs 44
CC(C)Cn1c(N)c(C(=O)COC(=O)Cc2cccc(C(F)(F)F)c2)c(=O)n(C)c1=O	Pf growth 96h inconclusive, Pf growth 48h 9.3µM (no result: Shiga toxin inh, NS1 inh, Cycloheximide cs)
O=S(=O)(c1ccc(N2CCCC2)nc1)N1CCOCC1	none (no result: Pf growth 96h)
CC1CCc2sc3c(c2C1)c(=O)n(CC(=O)O)c(=O)n3Cc1ccc(Cl)cc1 (stereo not drawn)	none
Cc1cc(C)nc(NC(=S)Nc2cccc(F)c2)c1	Pf growth 48h inconclusive
Cc1cc(Oc2ccccc2)nc(SCC(=O)Nc2ccc(Cl)c(Cl)c2)n1	Pf growth 96h 13µM (no result: Pf growth 48h)
COc1ccc(C2C(C(=O)Nc3ccccn3)=C(C)Nc3ncnn32)c(OC)c1 (stereo not drawn)	none
CCN1/C(=C2\C(=O)N(C)C(=S)N2C)C=Cc2cc(OC)ccc21	Pf growth 48h 15µM
Fc1ccc(NC(=S)NCCc2ccccn2)cc1	none
Cc1ccc(CSc2nnc(SCC(=O)N/N=C/c3c(C)nn(-c4ccccc4)c3C)s2)cc1	Pf growth 96h inconclusive, Shiga toxin inh 120, NS1 inh inconclusive, Cycloheximide cs 76
CCOC(=O)N1CCN(C/C(Cl)=C/c2ccccc2)CC1	Shiga toxin inh 19.9, Cycloheximide cs 14.0
CCn1cc(C(=O)O)c(=O)c2cc(F)c(N3CCN(C(=S)NC(=O)c4ccccc4)CC3)cc21	Pf growth 96h inconclusive, Pf growth 48h inconclusive
COCCn1c(-c2ccccc2)cnc1SCC(=O)Nc1cccc2ccccc12	Pf growth 96h 13µM
COc1ccc2c(c1)nc1n2CN(CC2CCCO2)CN1Cc1ccccc1 (stereo not drawn)	Pf growth 96h 11.7µM, Shiga toxin inh 49.3, Pf growth 48h 9.28µM, Cycloheximide cs 31.9
O=C(Nc1ccccc1F)C1CCN(S(=O)(=O)c2cccnc2)CC1	none
COC(=O)CCC/C=C1/SCC(NC(=O)c2ccccc2)C1=O (stereo not drawn)	Pf growth 96h 9.3µM, NS1 inh inconclusive (no result: Pf growth 48h)
CSCC(=O)NC1CCCc2c1cnn2-c1ccc(C)c(C)c1 (stereo not drawn)	Pf growth 96h inconclusive, Shiga toxin inh 57.5
CC(=O)Nc1cccc(N/C=C(\C=O)c2nc3ccccc3o2)c1	Shiga toxin inh 36, Cycloheximide cs 29
